Assay [1] deals with Bromodomain-containing protein 4 (Homo sapiens) (UniProt O60885). Conditions: Compound concentration 20.0 uM, Protein concentration 2.0 uM, Result type QC Liability.
For assay [2], the target named is T1, Transcription intermediary factor 1-alpha (Homo sapiens) (UniProt O15164).
T1 sequence (whole entry): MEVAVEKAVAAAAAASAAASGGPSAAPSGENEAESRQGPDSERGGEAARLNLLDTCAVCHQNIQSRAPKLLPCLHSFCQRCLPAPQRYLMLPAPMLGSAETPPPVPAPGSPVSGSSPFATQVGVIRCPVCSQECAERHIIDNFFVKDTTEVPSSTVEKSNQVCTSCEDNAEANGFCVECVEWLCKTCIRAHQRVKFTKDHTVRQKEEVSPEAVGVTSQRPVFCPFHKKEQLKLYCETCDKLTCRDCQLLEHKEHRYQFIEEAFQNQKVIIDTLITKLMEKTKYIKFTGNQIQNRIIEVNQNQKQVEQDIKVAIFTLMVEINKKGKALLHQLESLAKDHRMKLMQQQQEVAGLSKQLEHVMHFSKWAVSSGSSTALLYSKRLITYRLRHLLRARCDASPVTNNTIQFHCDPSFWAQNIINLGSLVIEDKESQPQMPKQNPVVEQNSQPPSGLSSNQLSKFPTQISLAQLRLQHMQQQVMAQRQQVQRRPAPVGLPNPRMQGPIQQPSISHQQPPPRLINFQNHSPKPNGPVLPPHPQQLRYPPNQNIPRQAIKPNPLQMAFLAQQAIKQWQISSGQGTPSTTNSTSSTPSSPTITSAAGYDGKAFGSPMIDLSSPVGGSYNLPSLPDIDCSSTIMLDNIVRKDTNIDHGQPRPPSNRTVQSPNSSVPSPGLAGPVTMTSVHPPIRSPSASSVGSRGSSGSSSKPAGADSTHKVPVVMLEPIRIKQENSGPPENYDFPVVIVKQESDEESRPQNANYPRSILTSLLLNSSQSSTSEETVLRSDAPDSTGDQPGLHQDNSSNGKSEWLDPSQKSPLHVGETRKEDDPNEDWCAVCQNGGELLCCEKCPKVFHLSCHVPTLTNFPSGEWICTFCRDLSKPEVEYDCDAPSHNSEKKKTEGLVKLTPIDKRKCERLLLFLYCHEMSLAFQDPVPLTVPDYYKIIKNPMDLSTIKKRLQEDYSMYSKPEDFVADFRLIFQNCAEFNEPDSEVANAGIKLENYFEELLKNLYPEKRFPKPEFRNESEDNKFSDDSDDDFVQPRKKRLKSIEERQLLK
The conditions noted are these: Compound concentration 20.0 uM, Protein concentration 2.0 uM, Result type QC Liability.

Where “and” joins values, the source holds several entries; their conditions need not be identical. Equal values may be shown once.

As a reminder, the ΔTm is the change in melting temperature against a reference sample. Take `Cc1cc(S(=O)(=O)N2CC(C)(C)c3cc(-c4ccc(C(F)(F)F)cc4)ccc32)ccc1OCC(=O)O`: the shift in melting temperature (ΔTm) in assay [1] was 0.64 °C; in assay [2] it was 0.9 °C.
The matching figures for `O=c1[nH]c(CS[C@H]2CC[C@H](O)CC2)nc2cc(OCC3CC3)cc(F)c12`: -0.97 °C and -3.28 °C.
With `N=C(N)NCCC[C@H](NC(=O)CC1(CC(=O)N2CCN(C3c4ccccc4NC(=O)c4ccccc43)CC2)CCCC1)C(=O)NCCn1c(=O)n(-c2ccccc2)n(-c2ccccc2)c1=O` (some centres not stated), the figures for the ΔTm in assay [1] and in assay [2] were 0.44 °C and -2.38 °C, respectively.
The matching figures for `CCS(=O)(=O)Nc1cccc(Oc2cncc(Nc3ccc(I)cc3F)c2C(N)=O)c1`: -0.22 °C and 1.47 °C.
In the same order, the values of `C[C@H]1CN(C2COC2)CCN1c1ccc(Nc2cc(-c3ccnc(N4CCn5c(cc6c5CC(C)(C)C6)C4=O)c3CO)cn(C)c2=O)nc1` are -1.88 °C and 0.42 °C.
Consider `O=C(O)c1ccc(OCCCc2ccc(OCCCCOC3CCCCC3)cc2)c(C(=O)NC2CCCC(C(=O)O)C2)c1` (configuration not stated), for which the shift in melting temperature (ΔTm) was found to be 0.35 °C in assay [1] and 0.3 °C in assay [2].
In the same order, the values of `Cc1cc(OCc2nc3ccccc3s2)ccc1NC(=O)Nc1ccc(Cl)c(Cl)c1` are 0.28 °C and -0.82 °C.
In the same order, the values of `O=C(O)c1ccnc(N2CC(O)(c3ccc(OCc4c(-c5c(Cl)cccc5Cl)noc4C4CC4)cc3Cl)C2)c1` are -4.33 °C and -1.77 °C.
The matching figures for `Cc1ccc(NC(=O)c2ccc(CN3CC[C@H](N(C)C)C3)c(C(F)(F)F)c2)cc1Nc1nccc(-c2cncnc2)n1`: -1.21 °C and -0.69 °C.
`Cc1ccc(-n2nc(C(C)(C)C)cc2NC(=O)Nc2ccc(OCCN3CCOCC3)c3ccccc23)cc1`: the thermal shift (ΔTm) in assay [1] was 0 °C and -1.27 °C; in assay [2] it was -0.19 °C and -3.17 °C.
As to `CCCCCCC(Sc1nc(Cl)cc(NCc2ccc(-c3ccccc3)cc2)n1)C(=O)O` (configuration not stated), the ΔTm in assay [1] was -1.48 °C; in assay [2] it was 0.51 °C.

The values are drawn from ChEMBL document CHEMBL5308504, “Tm Shift (DSF) assay results for EUbOPEN Chemogenomics Library” (2023).
